PP1 inh – PP1-alpha (human) inhibition in PP5 counter-screen; P62136; purified PP1alpha, OMFP fluorescence; inhibition, % at 6.7 µM; 320,000 tested, 0.9% active;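 active = inhibition above the mean inhibition of all tested compounds plus 3 SD, computed separately for each screening campaign, cut at about 15% in these data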
PAFAH1B2 inh – inhibitors of human PAFAH1B2; AID 492953; inhibition, % at 3.39 µM; recombinant PAFAH1B2, FP-rhodamine activity probe, fluorescence polarization; 340,000 tested, 1.2% active;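 active = inhibition above the mean of all tested compounds plus 3 SD, cut at about 24% in these data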;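 note: 0% = enzyme with DMSO and 100% = wells lacking PAFAH1B2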
pPAFAH inh – pPAFAH (human) enzyme inhibition | Q13093 | recombinant pPAFAH, FP-rhodamine probe fluorescence polarization | inhibition, % at 3.39 µM | 330,000 tested, 1.5% active;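 active = inhibition above the mean inhibition across the screen plus 3 SD, cut at about 25% in these data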;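 note: inhibitors block binding of the rhodamine activity-based probe so polarization drops; 0% = enzyme with DMSO and 100% = wells lacking pPAFAH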
PP5 primary – inhibitors of human protein phosphatase 5 (PP5) | P53041 | purified PP5c, OMFP substrate fluorescence | inhibition, % at 6.7 µM | 320,000 tested, 0.18% active | AID 1987;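 active = inhibition above the campaign's mean inhibition across all tested compounds plus 3 SD, cut at about 9.5% in these data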;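 note: 0% = DMSO only and 100% = 100 µM cantharidin control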
Target sequence (P53041 whole entry, looked up): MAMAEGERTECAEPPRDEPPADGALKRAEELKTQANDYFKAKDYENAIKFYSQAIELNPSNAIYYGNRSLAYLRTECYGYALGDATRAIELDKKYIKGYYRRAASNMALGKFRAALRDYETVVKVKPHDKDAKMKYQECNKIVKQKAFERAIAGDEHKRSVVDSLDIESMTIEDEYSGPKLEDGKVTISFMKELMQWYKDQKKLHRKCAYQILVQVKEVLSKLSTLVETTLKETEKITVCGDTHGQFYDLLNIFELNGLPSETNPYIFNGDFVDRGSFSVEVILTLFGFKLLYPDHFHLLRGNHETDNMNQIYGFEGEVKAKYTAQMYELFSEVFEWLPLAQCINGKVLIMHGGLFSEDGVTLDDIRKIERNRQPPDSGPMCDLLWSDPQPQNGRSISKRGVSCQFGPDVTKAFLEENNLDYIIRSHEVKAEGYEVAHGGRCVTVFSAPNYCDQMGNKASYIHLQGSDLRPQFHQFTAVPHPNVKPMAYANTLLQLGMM
PAFAH2 inh – PAFAH2 (human) inhibition; AID 492956; 340,000 tested, 0.99% active; inhibition, % at 3.39 µM; recombinant PAFAH2, FP-rhodamine activity probe, fluorescence polarization; Q99487;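 active = inhibition above the mean over all tested compounds plus 3 SD, cut at about 30% in these data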;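 note: inhibitors block probe labeling of enzyme so polarization drops; 0% = enzyme with DMSO and 100% = wells lacking PAFAH2 protein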
PAFAH1B3 FP inh – inhibitors of human PAFAH1B3; AID 492972; Q15102; inhibition, % at 3.39 µM; 340,000 tested, 0.28% active; recombinant PAFAH1B3, FP-rhodamine probe, fluorescence polarization;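 active = inhibition above the screen-wide average of all tested compounds plus 3 SD, cut at about 25% in these data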;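 note: 0% = enzyme with DMSO only and 100% = wells lacking PAFAH1B3 protein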
pPAFAH confirm – pPAFAH (human) inhibition, confirmed. shares compounds with pPAFAH inh. recombinant pPAFAH, FP-Rh probe fluorescence polarization. inhibition, % at 3.39 µM. 2,300 tested, 72% active. AID 463230;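 active = mean inhibition of the triplicate above the hit cutoff set for the earlier primary screen, cut at about 25% in these data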;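 note: 0% = enzyme with DMSO and 100% = wells lacking pPAFAH enzyme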
An asterisk follows results filed as active; x = no result given. Rows were chosen to be rich in hits. Some 3.4% of all compounds tested hit in one or more screens of this group.

SMILES	PP1 inh	PAFAH1B2 inh	pPAFAH inh	PP5 primary	PAFAH2 inh	PAFAH1B3 FP inh	pPAFAH confirm
O=S(=O)(NCc1ccccc1)c1ccc(Br)s1	x	17	x	x	-4	-4	x
CCOC(=O)c1ccc(NC(=O)CSc2nc3c(c(=O)n2C)SC(C)C3)cc1 (stereo not drawn)	5	1	1	3	3	1	x
CC1(C)CC(=O)C(CC(=O)Nc2ccc(S(N)(=O)=O)cc2)=C(O)C1	-7	3	-3	0	4	2	x
O=C(NCc1ccc2c(c1)OCO2)c1cc2c(s1)CSC2	2	-1	21	3	6	0	x
O=C(c1ccco1)N1CCN(C2CC(=O)N(c3ccc(F)c(Cl)c3)C2=O)CC1 (stereo not drawn)	-1	7	4	0	6	7	x
Cc1ccc(N=Cc2cccc(O)c2O)c(C)c1	3	10	37*	1	9	17	10
CCOc1cc(/C=N/NC(=O)Cn2nc([N+](=O)[O-])cc2C)cc(Br)c1OCc1ccccc1F	12	-4	7	0	-7	-3	x
N#C/C(=N\Nc1ccc(Cl)c(Cl)c1)C(=O)C1CC1	2	x	41*	6	x	x	40*
CCCCc1ccc(NC(=O)CSc2nc(=O)n(CCN3CCOCC3)c3c2CCC3)cc1	-5	9	1	5	0	8	x
CCOc1ccccc1-c1cc(C(=O)Nc2ccc(C(=O)O)cc2)c2ccccc2n1	1	-9	0	1	-17	5	x
COC(=O)Cn1c(=NC(=O)c2nc3ccccc3s2)sc2cc(S(C)(=O)=O)ccc21	0	x	0	-1	x	x	x
Nc1ccc(O)c2c1C(=O)c1ccccc1C2=O	2	55*	83*	4	82*	44*	46*
O=C(COC(=O)/C=C/c1ccc(Cl)cc1)NC(=O)NCc1ccccc1	8	-8	-7	1	-18	-7	x
N#C/C(=C\c1ccc([N+](=O)[O-])o1)C(=O)Nc1ccc(F)cc1	3	1	44*	1	9	7	24
O=C(NC(=S)NNC(=O)c1cc2ccccc2cc1O)c1ccco1	6	5	39*	-1	16	15	37*
CCN(CC)S(=O)(=O)c1ccc(Cl)c(NC(=O)COC(=O)/C=C/c2ccc(O)c(OC)c2)c1	2	-3	37*	6	75*	0	13
Cc1ccc(Nc2nc(N)c([N+](=O)[O-])c(N3CCC(C)CC3)n2)cc1C	-1	3	1	2	-9	1	x
Cc1ccc(-c2ccc(/C=C3\SC(N4CCOCC4)=NC3=O)o2)cc1	4	3	15	2	5	12	x
COc1ccc(-c2cc(=O)oc3c(O)c(O)ccc23)cc1	4	5	43*	0	29	21	80*
C/C(N)=C(/C#N)C(=O)COC(=O)c1cc(C)n(-c2ccc(F)cc2)c1C	3	5	36*	-1	7	7	28*
CCc1nc(Nc2ccc(N3CCN(C(C)=O)CC3)cc2)c2oc3ccccc3c2n1	-1	1	42*	2	6	-2	33*
COc1cc(C2CC(=O)N3CN(Cc4ccco4)CSC3=C2C#N)ccc1OCc1ccccc1 (stereo not drawn)	8	-1	36*	0	5	0	11
Cc1ccc(N=Nc2ccc(O)c3ncccc23)cc1	9	5	35*	5	-12	1	23
CS(=O)(=O)c1ccc(Cl)c(NC(=O)COC(=O)c2cccc(C#N)c2)c1	2	7	0	0	1	8	x
Cc1cccc(CCNC(=O)c2cccc(N3CCCC3=O)c2)c1	-5	4	4	0	6	3	x
SMILES	PP1 inh	PAFAH1B2 inh	pPAFAH inh	PP5 primary	PAFAH2 inh	PAFAH1B3 FP inh	pPAFAH confirm
O=C(/C(=C/c1ccc(Cl)cc1)c1nc2ccccc2[nH]1)c1ccccc1	5	-15	-4	3	-33	-22	x
O=C(O)c1cc(-c2ccco2)nn1-c1cccc(Cl)c1	12	9	40*	-3	16	12	16
CC(=O)c1ccc(Sc2nnnn2-c2ccccc2)c([N+](=O)[O-])c1	0	3	-2	-1	10	-7	x
COc1cccc2c1NC(C(=O)O)C1CC=CC21 (stereo not drawn)	37*	30*	57*	4	48*	24	11
COC(=O)c1ccc(NC(=O)CSc2nnc(COc3ccccc3)n2C)cc1	-1	0	-3	0	-1	-1	x
Cc1nc2cc(C(=O)OCC(=O)Nc3cccc(Cl)c3)ccc2n1-c1ccccc1	1	-4	43*	2	64*	-2	41*
CC(OC(=O)CCCN=C1NS(=O)(=O)c2ccccc21)C(=O)N(C)c1ccccc1 (stereo not drawn)	-9	-1	68*	0	1	6	0
COc1cc(N)c(Cl)cc1C(=O)OCC(=O)NCc1cccs1	x	3	3	x	13	0	x
O=c1cc(-c2ccccc2Cl)oc2c(NS(=O)(=O)c3cc(Cl)cc(Cl)c3O)ccc(O)c12	27*	13	41*	1	12	14	78*
COCC(=O)Nc1cc(C)c2c(=O)oc3ccccc3c2n1	-4	1	2	3	7	1	x
O=C(Cc1ccc(Br)cc1)OCC(=O)N1CCOCC1	x	19	-2	x	8	5	x
CCc1noc(C)c1C(=O)OCC(=O)NC(C)c1ccccc1 (stereo not drawn)	-4	-1	35*	3	-2	5	1
CC(=O)Nc1ccc(C=NNc2ccc(S(=O)(=O)Nc3ccccc3C(=O)O)cc2[N+](=O)[O-])cc1	x	26*	64*	x	29	27*	66*
Cc1nn(-c2ccccc2)c(C)c1NC(=O)COC(=O)c1ccccc1	-2	4	6	-1	19	-1	x
CCOC(=O)c1cc(C#N)c(SCC(N)=O)[nH]c1=O	6	5	51*	1	9	19	1
COc1ccc(Oc2nc(-c3ccccn3)nc3ccccc23)cc1	15	x	2	-2	x	x	x
N#Cc1c(-c2ccncc2)c2c([nH]c1=S)CCCC2	1	6	5	-1	2	-2	x
Cc1ccc(S(=O)(=O)NCC(=O)N(CC(=O)NC(C)(C)C)Cc2ccc3c(c2)OCO3)cc1	2	13	6	2	2	11	x
Cn1cccc1C(=O)NC(=O)COC(=O)c1ccc(S(C)(=O)=O)cc1	x	2	2	x	-1	8	x
Cc1ccnc(NCc2ccccc2O)c1	-2	1	41*	-1	4	7	1
Nc1nc(SCc2ccc(Br)cc2)n[nH]1	0	15	4	-1	1	14	x
O=C(O)c1ccc2c(c1)C1C=CCC1C(c1cc3c(cc1Br)OCO3)N2 (stereo not drawn)	-2	-1	8	-1	9	3	x
OCCOCCN1CCN(C2=Nc3ccccc3Sc3ccccc32)CC1	3	3	-3	1	-4	-4	x
COc1ccc(C)cc1NC(=O)NNC(=O)c1cc2ccccc2cc1O	3	8	48*	1	3	34*	52*

Assay outcomes: PubChem BioAssay, The Scripps Research Institute Molecular Screening Center
